Inconclusive results are not listed. The source made the active and inactive calls. Unless noted, calls follow the shape of the full dose curve.
Key:
[1] = qHTS for Inhibitors of the Functional Ribonucleoprotein Complex (vRNP) of Lassa (LASV) Arenavirus: LASV Primary Screen - GLuc reporter signal (AID 1347082; calls by dose curve; tested in HEK293 reporter line; also: nearly all actives have a fitted effect of over 60% in size)
[2] = qHTS for Inhibitors of the Functional Ribonucleoprotein Complex (vRNP) of Lassa (LASV) Arenavirus: Viability assay - alamar blue signal for LASV Primary Screen (AID 1347083; calls by dose curve; tested in HEK293 reporter line; also: nearly all actives have a fitted effect of over 80% in size)
[3] = qHTS for Inhibitors of the Functional Ribonucleoprotein Complex (vRNP) of Lymphocytic Choriomeningitis Arenaviruses (LCMV): Viability assay - alamar blue signal for LCMV Primary Screen (AID 1347085; calls by dose curve; tested in HEK293 reporter line; also: nearly all actives have a fitted effect of over 80% in size)
[4] = molecular target: Nucleoprotein (Lymphocytic choriomeningitis virus (strain Armstrong)) (UniProt P09992); assay: qHTS for Inhibitors of the Functional Ribonucleoprotein Complex (vRNP) of Lymphocytic Choriomeningitis Arenaviruses (LCMV): LCMV Primary Screen - GLuc reporter signal (AID 1347086); also: nearly all actives have a fitted effect of over 70% in size
% is scaled to controls: 0 for no effect and ±100 for the full control effect.
Also: series mostly up to about 57 µM.

Chain of Nucleoprotein (Lymphocytic choriomeningitis virus (strain Armstrong)) (P09992 whole entry, looked up): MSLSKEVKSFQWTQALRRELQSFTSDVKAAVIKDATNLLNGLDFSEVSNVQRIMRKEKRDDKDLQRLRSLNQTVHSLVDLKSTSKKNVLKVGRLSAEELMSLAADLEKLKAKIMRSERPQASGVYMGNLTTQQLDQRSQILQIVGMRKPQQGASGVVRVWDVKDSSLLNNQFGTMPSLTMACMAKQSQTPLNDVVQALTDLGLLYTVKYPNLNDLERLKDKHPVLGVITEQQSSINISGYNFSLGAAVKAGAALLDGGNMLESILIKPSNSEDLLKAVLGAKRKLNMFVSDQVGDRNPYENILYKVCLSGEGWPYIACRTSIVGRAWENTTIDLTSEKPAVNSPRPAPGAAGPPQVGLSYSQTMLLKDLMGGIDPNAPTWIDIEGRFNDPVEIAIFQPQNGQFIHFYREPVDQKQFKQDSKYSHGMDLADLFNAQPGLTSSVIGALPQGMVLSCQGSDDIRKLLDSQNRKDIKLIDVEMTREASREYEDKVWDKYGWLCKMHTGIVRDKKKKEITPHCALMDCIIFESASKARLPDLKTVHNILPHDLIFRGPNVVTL

O=C(O)CSCC(=O)NC1CCSC1=O (stereo not given)
inactive: Potency [1] | Potency [2] | Potency [3] | Potency [4]

C=C[C@H]1CN2CC[C@H]1C[C@H]2[C@H](O)c1ccnc2ccc(OC)cc12
inactive: Potency [1] | Potency [2] | Potency [3] | Potency [4]

CCN[C@H]1CN(CCCOC)S(=O)(=O)c2sc(S(N)(=O)=O)cc21
inactive: Potency [1] | Potency [2] | Potency [3] | Potency [4]

Nc1ccc(S(N)(=O)=O)cc1
inactive: Potency [1] | Potency [2] | Potency [3] | Potency [4]

O=c1c(-c2ccc(O)cc2)coc2cc(O)cc(O)c12
inactive: Potency [1] | Potency [2] | Potency [3] | Potency [4]

O=C(c1ccccc1)C(O)c1ccccc1 (stereo not given)
inactive: Potency [1] | Potency [2] | Potency [3] | Potency [4]

CC(N)CCCC(C)(C)O (stereo not given)
inactive: Potency [1] | Potency [2] | Potency [3] | Potency [4]

O=C(O)Cc1csc(-c2ccc(Cl)cc2)n1
inactive: Potency [1] | Potency [2] | Potency [3] | Potency [4]

CO[C@]12C[C@@H](COC(=O)c3cncc(Br)c3)CN(C)[C@@H]1Cc1cn(C)c3cccc2c13
inactive: Potency [1] | Potency [2] | Potency [3] | Potency [4]

CC(C(=O)O)c1cccc(Oc2ccccc2)c1 (stereo not given)
inactive: Potency [1] | Potency [2] | Potency [3] | Potency [4]

CCOC(=O)c1ccc(O)cc1
inactive: Potency [1] | Potency [2] | Potency [3] | Potency [4]

NCCCC[C@H](N[C@@H](CCc1ccccc1)C(=O)O)C(=O)N1CCC[C@H]1C(=O)O
inactive: Potency [1] | Potency [2] | Potency [3] | Potency [4]

Cc1nnc(NS(=O)(=O)c2ccc(N)cc2)s1
inactive: Potency [1] | Potency [2] | Potency [3] | Potency [4]

CC[C@H]1OC(=O)[C@H](C)[C@@H](O[C@H]2C[C@@](C)(OC)[C@@H](O)[C@H](C)O2)[C@H](C)[C@@H](O[C@@H]2O[C@H](C)C[C@H](N(C)C)[C@@H]2O)[C@](C)(O)C[C@@H](C)CN(C)[C@H](C)[C@@H](O)[C@]1(C)O
inactive: Potency [1] | Potency [2] | Potency [3] | Potency [4]

COC(=O)c1cc(Cl)c(NC(C)=O)cc1OC
inactive: Potency [1] | Potency [2] | Potency [3] | Potency [4]

CCCCOC(=O)CC(CC(=O)OCCCC)(OC(C)=O)C(=O)OCCCC
inactive: Potency [1] | Potency [2] | Potency [3] | Potency [4]

CC(O)CN(CCN(CC(C)O)CC(C)O)CC(C)O (stereo not given)
inactive: Potency [1] | Potency [2] | Potency [3] | Potency [4]

CCOc1ccc(NS(=O)(=O)c2ccc(N)cc2)nn1
inactive: Potency [1] | Potency [2] | Potency [3] | Potency [4]

COc1cc(NS(=O)(=O)c2ccc(N)cc2)nc(C)n1
inactive: Potency [1] | Potency [2] | Potency [3] | Potency [4]

CC(C(=O)O)c1ccc(/C=C2\CCCCC2=O)cc1 (stereo not given)
inactive: Potency [1] | Potency [2] | Potency [3] | Potency [4]

CC(C(=O)O)c1ccc(C(=O)c2ccccc2)s1 (stereo not given)
inactive: Potency [1] | Potency [2] | Potency [3] | Potency [4]

Oc1ccc(OCc2ccccc2)cc1
inactive: Potency [1] | Potency [2] | Potency [3] | Potency [4]

Cc1ccc(-c2ccccc2C#N)cc1
inactive: Potency [1] | Potency [2] | Potency [3] | Potency [4]

Nc1c[n+](N2CCOCC2)no1
inactive: Potency [1] | Potency [2] | Potency [3] | Potency [4]

Nc1ccc(S(=O)(=O)c2ccc(N)cc2)cc1
inactive: Potency [1] | Potency [2] | Potency [3] | Potency [4]

Cc1ccc(C(=O)C(=O)O)cc1C
inactive: Potency [1] | Potency [2] | Potency [3] | Potency [4]

c1ccc2sc(SN3CCOCC3)nc2c1
inactive: Potency [1] | Potency [2] | Potency [3] | Potency [4]

CC1CN(c2cc3c(cc2F)c(=O)c(C(=O)O)cn3-c2ccc(F)cc2F)CCN1 (stereo not given)
inactive: activity change, negative = inhibition [1] 7.88% [at 5.82 µM] | activity change, negative = reduced viability [2] 9.98% [at 5.82 µM] | activity change, negative = lower viability [3] 2.49% [at 5.82 µM] | activity change, negative = inhibition [4] -0.151% [at 5.82 µM]

CCCC(O)C(CC)CO (stereo not given)
inactive: Potency [1] | Potency [2] | Potency [3] | Potency [4]

CCCCCCCCCCC[C@@H](C[C@@H]1OC(=O)[C@H]1CCCCCC)OC(=O)[C@H](CC(C)C)NC=O
inactive: Potency [1] | Potency [2] | Potency [3] | Potency [4]

CN(C)C(=O)Oc1ccc[n+](C)c1
inactive: Potency [1] | Potency [2] | Potency [3] | Potency [4]

O=C1CC(c2ccc(Cl)cc2)CC(=O)N1
inactive: Potency [1] | Potency [2] | Potency [3] | Potency [4]

Cc1nnc(C(C)C)n1C1C[C@H]2CC[C@@H](C1)N2CC[C@H](NC(=O)C1CCC(F)(F)CC1)c1ccccc1 (stereo not given in full)
inactive: Potency [1] | Potency [2] | Potency [3] | Potency [4]

COc1ccc(S(=O)(=O)Nc2nnc(CC(C)C)s2)cc1
inactive: Potency [1] | Potency [2] | Potency [3] | Potency [4]

O=C1O[C@H](CO)[C@@H](O)[C@H](O)[C@H]1O
inactive: Potency [1] | Potency [2] | Potency [3] | Potency [4]

C#C[C@]1(O)CC[C@H]2[C@@H]3CCC4=CC(=O)CC[C@@H]4[C@H]3CC[C@@]21CC
inactive: Potency [1] | Potency [2] | Potency [3] | Potency [4]

COc1cc(/C=C/C(N)=O)cc(OC)c1OC
inactive: Potency [1] | Potency [2] | Potency [3] | Potency [4]

COc1cc(C(=O)OC(COCCC(C)C)CN2CCOCC2)cc(OC)c1OC (stereo not given)
inactive: Potency [1] | Potency [2] | Potency [3] | Potency [4]

CCOC(=O)C(O)c1ccccc1 (stereo not given)
inactive: Potency [1] | Potency [2] | Potency [3] | Potency [4]

O=C(O)c1cc(=O)c2c(OCC(O)COc3cccc4oc(C(=O)O)cc(=O)c34)cccc2o1
inactive: Potency [1] | Potency [2] | Potency [3] | Potency [4]

CCN1CCCC1CN (stereo not given)
inactive: Potency [1] | Potency [2] | Potency [3] | Potency [4]

Nc1ccc(O)cc1
inactive: Potency [1] | Potency [2] | Potency [3] | Potency [4]

Cc1ccc(S(=O)(=O)NC(=O)NC2CCCCC2)cc1
inactive: Potency [1] | Potency [2] | Potency [3] | Potency [4]

O=C1OC2(c3ccccc31)c1cc(Br)c(O)c(Br)c1Oc1c2cc(Br)c(O)c1Br
inactive: Potency [1] | Potency [2] | Potency [3] | Potency [4]

CC(C)COC(=O)c1ccc(N)cc1
inactive: Potency [1] | Potency [2] | Potency [3] | Potency [4]

CCCCCCCN(CC)CCCC(O)c1ccc(NS(C)(=O)=O)cc1 (stereo not given)
inactive: Potency [1] | Potency [2] | Potency [3] | Potency [4]

CN1[C@@H]2CCC[C@@H]1CC(NC(=O)c1nn(C)c3ccccc13)C2 (stereo not given in full)
inactive: Potency [1] | Potency [2] | Potency [3] | Potency [4]

O=C1OC(CN2CCOCC2)CN1/N=C/c1ccc([N+](=O)[O-])o1 (stereo not given)
inactive: Potency [1] | Potency [2] | Potency [3] | Potency [4]

C[C@@H](O)[C@H]1C(=O)N2C(C(=O)O)=C(SCCN=CN)C[C@H]12
inactive: Potency [1] | Potency [2] | Potency [3] | Potency [4]

CN(C)CCN(Cc1ccsc1)c1ccccn1
inactive: Potency [1] | Potency [2] | Potency [3] | Potency [4]

CC(C)Cn1cnc2c(N)nc3ccccc3c21
inactive: Potency [1] | Potency [2] | Potency [3] | Potency [4]

COC(=O)c1ccc(O)cc1
inactive: Potency [1] | Potency [2] | Potency [3] | Potency [4]

Cn1c([N+](=O)[O-])cnc1COC(N)=O
inactive: Potency [1] | Potency [2] | Potency [3] | Potency [4]

CN1CCC[C@@H]1c1cccnc1
inactive: Potency [1] | Potency [2] | Potency [3] | Potency [4]

CCOc1nc2cccc(C(=O)O)c2n1Cc1ccc(-c2ccccc2-c2nn[nH]n2)cc1
inactive: Potency [1] | Potency [2] | Potency [3] | Potency [4]

Cc1cc2nc3c(=O)[nH]c(=O)nc-3n(C[C@H](O)[C@H](O)[C@H](O)CO)c2cc1C
inactive: Potency [1] | Potency [2] | Potency [3] | Potency [4]

COc1ccc(CCN(C)CCCN2CCc3cc(OC)c(OC)cc3CC2=O)cc1OC
inactive: Potency [1] | Potency [2] | Potency [3] | Potency [4]

CC(=O)Nc1ccc(/C=N/NC(N)=S)cc1
inactive: Potency [1] | Potency [2] | Potency [3] | Potency [4]

Cc1cc(NS(=O)(=O)c2ccc(N)cc2)nc(C)n1
inactive: Potency [1] | Potency [2] | Potency [3] | Potency [4]

OC1(c2ccccc2)CCNCC1
inactive: Potency [1] | Potency [2] | Potency [3] | Potency [4]

— PubChem BioAssay (NCATS)
